# Many of the other results were omitted from the sample, so hits are more common in it than they were.
# Giardia FBPA inh: inhibitors of Giardia lamblia fructose-1,6-bisphosphate aldolase. purified Giardia FBPA. Potency, µM (highest dose often 59.6 µM), inactives show at the top dose activity, negative = inhibition, actives largely listed as inhibitors. actives 0.71% (n = 290,000). AID 2451; note: potency is the fitted concentration of half-maximal effect; % is set by controls: 0 for no effect and ±100 for the full control effect; nearly all actives have a fitted effect of over 55% in size
#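 40 nM FBPA preincubated 10 min at RT with compound (up to 57.5 uM final), then substrate plus GAPDH/TPI/NAD/arsenate coupling and diaphorase/resazurin added. Fluorescence read after 20 min at RT, 525/598 nm.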
# Shiga toxin inh: Shiga toxin inhibition; inhibition, % at 38.7 µM; actives 9.2% (n = 290,000); AID 2315; Vero cells, Shiga toxin protein synthesis inhibition reporter; in the data active = inhibition mostly above about 28%, no sharp cut-off; inactive = mostly below about 43%; note: 0% is about no effect
# RE007 growth inh: less growth of the S. pombe RE007 Vpr strain; S. pombe RE007 Vpr strain, BacTiter-Glo ATP luminescence, 24 h; Potency, µM (series often up to 92.2 µM), inactives show at the highest dose activity change, negative = less growth, most hits filed as inhibitors; actives 0.21% (n = 360,000); AID 651644; active = well fitted falling curve with a large enough effect; inconclusive = small, poorly fitted or top-dose-only effect; inactive = no such curve, though single readings can be large or run the other way; note: potency is the fitted concentration of half-maximal effect; % is set by controls: 0 for no effect and ±100 for the full control effect; nearly all actives have a fitted effect of over 50% in size
#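 Fission yeast RE007 carrying one integrated HIV-1 vpr copy, seeded at OD 0.01 in PMG+AL medium with 23 nL pinned compound. Grown 24 h at 30 degrees; viability read by BacTiter-Glo luminescence after 5 min.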
# TbPYK inhibitor: blocks Trypanosoma brucei pyruvate kinase; TbPYK enzyme, Kinase-Glo Plus ATP luminescence, 45 min; Potency, µM (doses to about 76.8 µM), for the others: top-dose activity, negative = inhibition, usual class: inhibitors; actives 0.12% (n = 410,000); AID 624173; note: potency is the fitted concentration of half-maximal effect; % is set by controls: 0 for no effect and ±100 for the full control effect; nearly all actives have a fitted effect of over 50% in size
#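 Readout: single end-point luminescence (Kinase-Glo Plus, 10 min). Reaction conditions were TbPYK/substrate plus 130 uM ADP, 45 min at RT, pH 7.2 TEA buffer. No-enzyme wells served as controls, and data were normalized before concentration-response fitting.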
# LmPK inh: inhibitors of Leishmania mexicana pyruvate kinase | Q27686 | purified LmPK, Kinase-Glo ATP luminescence, 1 h | Potency, µM (doses to about 57.5 µM), inactives show at the highest dose activity change, negative = inhibition, actives largely listed as inhibitors | actives 0.37% (n = 290,000) | AID 1721; note: potency is the fitted concentration of half-maximal effect; % is set by controls: 0 for no effect and ±100 for the full control effect
# Target sequence (Q27686 whole entry, looked up): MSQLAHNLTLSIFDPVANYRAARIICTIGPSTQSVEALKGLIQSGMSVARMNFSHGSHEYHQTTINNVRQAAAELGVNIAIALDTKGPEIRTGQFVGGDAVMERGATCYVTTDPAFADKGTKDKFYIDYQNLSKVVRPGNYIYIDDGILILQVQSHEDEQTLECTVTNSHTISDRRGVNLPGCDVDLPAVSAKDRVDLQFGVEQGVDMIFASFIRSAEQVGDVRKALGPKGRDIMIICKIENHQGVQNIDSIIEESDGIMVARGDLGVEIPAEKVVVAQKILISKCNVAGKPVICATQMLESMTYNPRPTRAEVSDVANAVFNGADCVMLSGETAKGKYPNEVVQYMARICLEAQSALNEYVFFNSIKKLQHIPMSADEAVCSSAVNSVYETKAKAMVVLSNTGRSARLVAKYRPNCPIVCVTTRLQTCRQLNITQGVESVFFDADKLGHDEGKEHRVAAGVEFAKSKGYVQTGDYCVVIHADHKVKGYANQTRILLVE
#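 Purified LmPK (0.1 nM) with 0.5 mM PEP and 0.1 mM ADP in imidazole buffer pH 7.2 with MgCl2/KCl, 1 h at room temperature. ATP formed was read by luciferase luminescence and normalized to no-enzyme and uninhibited controls.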
# Cycloheximide cs: counter-screen hit for Shiga toxin inhibitors, cycloheximide; cell reporter, cycloheximide protein synthesis inhibition counterscreen; max response, %; actives 12% (n = 300,000); in the data active = max response mostly above about 13%, no sharp cut-off; inactive = mostly below about 14%; note: read at 38.3 µM for the half of the compounds with a filed dose; 0% is about no effect
# An asterisk follows results filed as active; i = inactive; ? = inconclusive; / = no result shown; [ ] = remark or other dose. Unless noted, calls come from the whole dose curve; as a rule, active = well fitted curve in the direction sought with a large enough effect; inconclusive = small, poorly fitted or top-dose-only effect, or another doubt; inactive = no such curve, though single readings can be large; an effect the other way counts as inactive or inconclusive.
SMILES,Giardia FBPA inh,Shiga toxin inh,RE007 growth inh,TbPYK inhibitor,LmPK inh,Cycloheximide cs
Cc1csc2c(N3CCC(C(=O)O)CC3)ncnc12,6%,-1,0%,0%,-7%,6
O=C(Oc1ccc(Cl)c2ccccc12)N1CCCCC1,5%,72*,-9%,-6%,-1%,32*
Cc1nn(Cc2ccccc2)c(Cl)c1/C=N/NC(=O)CNc1cccc(C(F)(F)F)c1,0%,-7,-1%,1%,3%,-1
Cc1cccc(CCn2c(=O)c3ccccc3n(Cc3cccc(F)c3)c2=O)c1,/,/,/,1%,/,/
N=C1C(c2nc3ccccc3s2)=C(O)CN1c1ccccc1,-1%,39,1%,1%,4%,33*
CC(NC(=O)c1ccco1)C(=O)Nc1nccs1 (configuration not stated),/,/,-2%,-3%,/,/
Cc1ccc(C)c(NC(=S)c2ccccn2)c1,2%,95*,?,-9%,-6%,50*
CCOC(=O)c1cnc2c(-c3ccc(F)cc3)cnn2c1C(F)(F)F,0%,28*,-8%,1%,1%,17*
O=c1c(Cl)c(NCCO)cnn1-c1cccc(Cl)c1,1%,51*,11%,-3%,3%,23*
O=c1[nH][nH]c(=S)n1C1CCCCC1,20µM*,-14,-1%,2.5µM*,?,-1
COc1cc(/C=N\NC(=O)CN2CCOCC2)ccc1OCC(=O)Nc1ccc(C)c(C)c1,0%,35*,22%,-2%,1%,14*
COc1cccc(C=Nc2cccnc2)c1O,-1%,8,/,/,-30%,-2
CCc1nn(-c2ccccc2)c2nc(-c3ccc(O)cc3)c3cc(OC)c(OC)cc3c12,/,/,/,0%,/,/
CCCn1ccc2c(OCC(=O)Nc3ccc(F)cc3F)cccc2c1=O,/,/,/,-8%,/,/
Cc1ccc(C(=O)NC(=S)NCCCN2CCOCC2)cc1,2%,50*,-13%,1%,-3%,20
Cc1ccc(CNC(=O)c2ccc(CSCc3ccccc3C)o2)cc1,/,/,/,0%,/,/
O=C(O)c1cncc(C#CCC2CCCCC2)c1,?,90*,1%,4%,-1%,77*
Cn1nccc1C(=O)Oc1ccc(/C=N/NC(=O)c2ccccc2O)cc1,0%,75*,-17%,3%,-1%[11.5 µM],25
Nc1c(-c2nc(-c3cccs3)no2)nnn1-c1cccc(F)c1,/,/,/,1%,/,/
O=C(Nc1ccccc1C(=O)O)c1ccc(Br)o1,-8%,39*,-6%,13%,-17%,21*
COc1ccc2sc(NC(=O)NC(=O)c3c(Cl)cccc3Cl)nc2c1,-15%,38,-12%,-2%,-2%,19*
CCOc1ccc(CN2CCc3nc(Nc4ccc5c(c4)OCCO5)ncc3C2)cc1,/,/,/,-9%,/,/
Cc1ccc(OCCCCn2ccnc2)c(Cl)c1,-13%,40*,-4%,0%,5%,27*
CCC(CC)C(=O)Nc1cccc(/C(C)=N\NC(=O)c2ccc(C)s2)c1,2%,14,-5%,-5%,5%,14*
COc1ccc(-c2cn3cccc(C)c3n2)cc1F,-26%,113*,-27%,0%,?,57*
SMILES,Giardia FBPA inh,Shiga toxin inh,RE007 growth inh,TbPYK inhibitor,LmPK inh,Cycloheximide cs
CCOC(=O)c1cnc(SCCN2CCOCC2)nc1N,4%,34,-7%,-1%,0%,18*
COCCn1c(C)cc(C(=O)COC(=O)c2ccc[nH]c2=O)c1C,4%,24,5%,-17%,-5%,2
O=C(CCOc1ccccc1)Nc1ccccc1[N+](=O)[O-],-2%,54,-1%,9%,1%,27*
COc1ccccc1C(=O)NNC(=O)C1CCCO1 (configuration not stated),-24%,25,32%,1%,0%,1
Fc1cc2[nH]c(=S)[nH]c2c(Br)c1N1CCSCC1,8%,47,7%,-23%,-7%,9.2*
ClCc1csc(N/N=C/c2cccs2)n1,-29%,39*,/,/,-15%,17*
O=C(Nc1cnn(Cc2ccc(Cl)cc2Cl)c1)c1noc2c1CCCC2,-14%,11,-4%,-4%,5%,14*
Cc1ccc2c(CN3CCCc4ccccc43)cc(=O)oc2c1C,-28%,36,-1%,6%,1%,27*
COc1ccc(-c2nnc(SCc3csc(N)n3)n2C)cc1,0%,-17,-10%,-6%,-1%,-4
Clc1ccc(-n2ncc3c(NCc4cccnc4)ncnc32)cc1Cl,4%,27,14%,5%,1%,34*
CCN(CC)CCCNC(=O)Cc1ccc(NC(=O)N2CCCCc3ccccc32)cc1,/,/,/,-2%,/,/
CSc1nc2c(cc1C#N)C(=O)CC(C)(C)C2,5%,21,?,2%,2%,10
COC(=O)c1sccc1NC(=S)N(C)C1CCCCC1,-1%,17,-18%,7%,-3%,7
Cc1ccc(Nc2nc(-c3ccc(F)cc3)cs2)nc1,-18%,77*,-19%,5%,2%,53*
CSCCC(c1nnnn1C1CCCC1)N1CCN(C/C=C/c2ccccc2)CC1 (configuration not stated),/,/,-9%,-1%,/,/
O=C(OCc1ccc(F)cc1)c1cc2ccccc2cc1O,2%,15,-8%,-6%,-4%,8.6*
CN1CCN(c2cccc3c2S(=O)(=O)N[C@@H](Cc2ccccc2)CO3)CC1,/,/,-11%,0%,/,/
CCOC(=O)c1ccc(NC(=O)Nc2cc(C)on2)cc1,-2%,39*,0%,-5%,-6%,32*
C/C(=N\NC(=O)Cn1ccc(C(F)(F)F)n1)c1ccc2c(c1)OCO2,-5%,28,-3%,-4%,1%,7
CN(Cc1ccc(F)cc1)C(=O)CCc1nnc(-c2ccccc2)o1,2%,108*,-2%,1%,9%,47*
Cc1csc(SCC(=O)Nc2ccc(C)c(F)c2)n1,/,/,-5%,0%,/,/
CC(C)c1nc2cc(C(=O)NC(c3cccnc3)C(F)(F)F)ccc2o1 (configuration not stated),/,24,10%,-7%,-8%,18*
O=c1oc2ccc3ccccc3c2cc1-c1nnc(Nc2ccc(Cl)cc2Cl)s1,/,/,/,5%,/,/
Cc1nc(SCc2nc3ccc([N+](=O)[O-])cc3[nH]2)c2oc3ccccc3c2n1,/,/,/,1%,/,/
CC(C)c1ccc(NC(=O)CN2C=NS(=O)(=O)c3ccccc32)cc1,/,/,/,-4%,/,/
Cc1ccc(SCc2cn3c(C)csc3n2)cc1,-23%,74*,i,6%,?,44*
